Results as given in the supplement of paper PMC7057948, “A genome-wide approach for identification and characterisation of metabolite-inducible systems” (Nature Communications, 2020).

Key:
Test in all cases: relative induction of RFP reporter vs primary effector (background-corrected); higher = stronger activation of the biosensor
Conditions in all cases: inducer concentration 5 mM; 6 h; Cupriavidus necator H16; minimal medium + 0.4% gluconate
[1] = tested on: AcoR/P_H16_RS19445 acetoin biosensor (pEH052)
Description: (§1)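 C. necator H16 strains, each carrying one of 21 transcription factor/inducible promoter–mRFP biosensor plasmids, were grown in minimal medium in 96-well plates (robotic platform). Each was exposed to 46 structurally or metabolically related compounds at 5 mM at 30 °C. OD-normalised RFP fluorescence was read 6 h later and expressed as relative induction (%) = 100 × (FL compound − FL uninduced)/(FL primary inducer − FL uninduced); mean of n=4.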

[2] = tested on: AraC/P_araBAD L-arabinose biosensor (pEH176)
Description: as §1

[3] = tested on: BenM/P_H16_RS09790 benzoate biosensor (pEH148)
Description: as §1

[4] = tested on: FdsR/P_H16_RS03165 formate biosensor (pEH134)
Description: as §1

[5] = tested on: GabR/P_H16_RS23655 GABA biosensor (pEH256)
Description: as §1

[6] = tested on: HpdR/P_H16_RS18295 3-hydroxypropanoate biosensor (pEH010)
Description: as §1

[7] = tested on: KynR/P_H16_RS14030 L-kynurenine biosensor (pEH136)
Description: as §1

[8] = tested on: NahR/P_H16_RS08125 salicylate biosensor (pEH042)
Description: as §1

[9] = tested on: OapR/P_H16_RS01330 beta-alanine biosensor (pEH147)
Description: as §1

[10] = tested on: PcaQ/P_H16_RS30145 3,4-dihydroxybenzoate biosensor (pEH161)
Description: as §1

[11] = tested on: PhgR/P_H16_RS05530 phenylglyoxylate biosensor (pEH155)
Description: as §1

[12] = tested on: PhhR/P_H16_RS18365 L-phenylalanine biosensor (pEH137)
Description: as §1

[13] = tested on: SauR/P_H16_RS13695 sulfonatoacetate biosensor (pEH157)
Description: as §1

[14] = tested on: TtdR/P_H16_RS10665 tartrate biosensor (pEH083)
Description: as §1

[15] = tested on: XdhR/P_H16_RS05055 xanthine biosensor (pEH154)
Description: as §1

[16] = tested on: heterologous inducible system pEH002 (rhamnose/acrylate/cumate/itaconate set)
Description: as §1

[17] = tested on: heterologous inducible system pEH020 (rhamnose/acrylate/cumate/itaconate set)
Description: as §1

[18] = tested on: heterologous inducible system pEH040 (rhamnose/acrylate/cumate/itaconate set)
Description: as §1

[19] = tested on: heterologous inducible system pEH086 (rhamnose/acrylate/cumate/itaconate set)
Description: as §1
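Also: RFP excited at 585 nm with emission read at 620 nm, culture medium blanks subtracted from fluorescence and absorbance prior to normalisation.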

## OC[C@@H](O)[C@@H](O)[C@H](O)[C@H](O)CO [D-mannitol]
[1]
  relative induction of RFP reporter: 4.32%
[2]
  relative induction of RFP reporter: -0.00626%
[3]
  relative induction of RFP reporter: 0.00493%
[4]
  relative induction of RFP reporter: -0.914%
[5]
  relative induction of RFP reporter: -0.506%
[6]
  relative induction of RFP reporter: -0.0887%
[7]
  relative induction of RFP reporter: 0.488%
[8]
  relative induction of RFP reporter: 0.0228%
[9]
  relative induction of RFP reporter: -0.205%
[10]
  relative induction of RFP reporter: 0.0552%
[11]
  relative induction of RFP reporter: -0.267%
[12]
  relative induction of RFP reporter: 0.344%
[13]
  relative induction of RFP reporter: 0.0255%
[14]
  relative induction of RFP reporter: 0.195%
[15]
  relative induction of RFP reporter: -0.267%
[16]
  relative induction of RFP reporter: -0.000622%
[17]
  relative induction of RFP reporter: -0.0264%
[18]
  relative induction of RFP reporter: 0.166%
[19]
  relative induction of RFP reporter: 0.0103%

## Oc1cccc(O)c1 [resorcinol]
[1]
  relative induction of RFP reporter: 1.11%
[2]
  relative induction of RFP reporter: -0.0083%
[3]
  relative induction of RFP reporter: 0.0215%
[4]
  relative induction of RFP reporter: 3.2%
[5]
  relative induction of RFP reporter: -1.35%
[6]
  relative induction of RFP reporter: -0.13%
[7]
  relative induction of RFP reporter: -0.206%
[8]
  relative induction of RFP reporter: 0.04%
[9]
  relative induction of RFP reporter: -1.51%
[10]
  relative induction of RFP reporter: -0.109%
[11]
  relative induction of RFP reporter: 0.115%
[12]
  relative induction of RFP reporter: 0.365%
[13]
  relative induction of RFP reporter: 0.0138%
[14]
  relative induction of RFP reporter: 1.74%
[15]
  relative induction of RFP reporter: -0.161%
[16]
  relative induction of RFP reporter: -0.00943%
[17]
  relative induction of RFP reporter: -0.947%
[18]
  relative induction of RFP reporter: 0.407%
[19]
  relative induction of RFP reporter: -0.0428%

## NCC(=O)O [glycine]
[1]
  relative induction of RFP reporter: -0.038%
[2]
  relative induction of RFP reporter: -0.0181%
[3]
  relative induction of RFP reporter: 0.0164%
[4]
  relative induction of RFP reporter: -5.21%
[5]
  relative induction of RFP reporter: 0.401%
[6]
  relative induction of RFP reporter: -0.178%
[7]
  relative induction of RFP reporter: 0.211%
[8]
  relative induction of RFP reporter: 0.0163%
[9]
  relative induction of RFP reporter: -0.454%
[10]
  relative induction of RFP reporter: 0.00408%
[11]
  relative induction of RFP reporter: -0.415%
[12]
  relative induction of RFP reporter: -0.384%
[13]
  relative induction of RFP reporter: 0.0965%
[14]
  relative induction of RFP reporter: 0.812%
[15]
  relative induction of RFP reporter: -0.0501%
[16]
  relative induction of RFP reporter: 0.0153%
[17]
  relative induction of RFP reporter: -0.252%
[18]
  relative induction of RFP reporter: 0.354%
[19]
  relative induction of RFP reporter: 0.274%

## CC(N)CC(=O)O (configuration not stated) [3-aminobutanoate]
[1]
  relative induction of RFP reporter: 0.0935%
[2]
  relative induction of RFP reporter: -0.0347%
[3]
  relative induction of RFP reporter: 0.00428%
[4]
  relative induction of RFP reporter: -2.98%
[5]
  relative induction of RFP reporter: -1.28%
[6]
  relative induction of RFP reporter: -0.191%
[7]
  relative induction of RFP reporter: -0.097%
[8]
  relative induction of RFP reporter: 0.00216%
[9]
  relative induction of RFP reporter: 57.8%
[10]
  relative induction of RFP reporter: 0.0297%
[11]
  relative induction of RFP reporter: 0.0503%
[12]
  relative induction of RFP reporter: -0.0355%
[13]
  relative induction of RFP reporter: -0.0365%
[14]
  relative induction of RFP reporter: 0.625%
[15]
  relative induction of RFP reporter: 0.412%
[16]
  relative induction of RFP reporter: 0.0041%
[17]
  relative induction of RFP reporter: -0.315%
[18]
  relative induction of RFP reporter: 0.21%
[19]
  relative induction of RFP reporter: 0.139%

## O=C(O)C1=C[C@@H](O)[C@@H](O)[C@H](O)C1 [shikimate]
[1]
  relative induction of RFP reporter: 0.0178%
[2]
  relative induction of RFP reporter: -0.00161%
[3]
  relative induction of RFP reporter: -0.000316%
[4]
  relative induction of RFP reporter: -2.48%
[5]
  relative induction of RFP reporter: -0.317%
[6]
  relative induction of RFP reporter: 1.03%
[7]
  relative induction of RFP reporter: -0.0973%
[8]
  relative induction of RFP reporter: 0.00146%
[9]
  relative induction of RFP reporter: 0.246%
[10]
  relative induction of RFP reporter: 2.49%
[11]
  relative induction of RFP reporter: -0.587%
[12]
  relative induction of RFP reporter: 0.165%
[13]
  relative induction of RFP reporter: 0.0792%
[14]
  relative induction of RFP reporter: -0.0735%
[15]
  relative induction of RFP reporter: -0.446%
[16]
  relative induction of RFP reporter: -0.00769%
[17]
  relative induction of RFP reporter: -0.782%
[18]
  relative induction of RFP reporter: -0.0558%
[19]
  relative induction of RFP reporter: 0.188%

## N[C@@H](CC(=O)O)C(=O)O [L-aspartate]
[1]
  relative induction of RFP reporter: -1.54%
[2]
  relative induction of RFP reporter: -0.0179%
[3]
  relative induction of RFP reporter: -0.0325%
[4]
  relative induction of RFP reporter: 3.34%
[5]
  relative induction of RFP reporter: -1.17%
[6]
  relative induction of RFP reporter: -0.138%
[7]
  relative induction of RFP reporter: -0.00294%
[8]
  relative induction of RFP reporter: 0.0255%
[9]
  relative induction of RFP reporter: 0.356%
[10]
  relative induction of RFP reporter: -0.0549%
[11]
  relative induction of RFP reporter: -0.232%
[12]
  relative induction of RFP reporter: 0.437%
[13]
  relative induction of RFP reporter: 0.0772%
[14]
  relative induction of RFP reporter: -0.474%
[15]
  relative induction of RFP reporter: -0.175%
[16]
  relative induction of RFP reporter: 0.02%
[17]
  relative induction of RFP reporter: -0.78%
[18]
  relative induction of RFP reporter: -1.36%
[19]
  relative induction of RFP reporter: 0.389%

## O=C(O)c1cccnc1 [nicotinate]
[1]
  relative induction of RFP reporter: -2.26%
[2]
  relative induction of RFP reporter: 0.00152%
[3]
  relative induction of RFP reporter: 1.95%
[4]
  relative induction of RFP reporter: 113%
[5]
  relative induction of RFP reporter: -1.65%
[6]
  relative induction of RFP reporter: 0.0215%
[7]
  relative induction of RFP reporter: -0.289%
[8]
  relative induction of RFP reporter: 0.0131%
[9]
  relative induction of RFP reporter: -0.669%
[10]
  relative induction of RFP reporter: -0.0619%
[11]
  relative induction of RFP reporter: -0.587%
[12]
  relative induction of RFP reporter: -0.498%
[13]
  relative induction of RFP reporter: 0.0909%
[14]
  relative induction of RFP reporter: -0.44%
[15]
  relative induction of RFP reporter: 0.0721%
[16]
  relative induction of RFP reporter: 0.0144%
[17]
  relative induction of RFP reporter: -1.31%
[18]
  relative induction of RFP reporter: -1.49%
[19]
  relative induction of RFP reporter: 0.0778%

## O=C(O)CCC(=O)O [succinate]
[1]
  relative induction of RFP reporter: -1.14%
[2]
  relative induction of RFP reporter: -0.00365%
[3]
  relative induction of RFP reporter: -0.0349%
[4]
  relative induction of RFP reporter: 6.43%
[5]
  relative induction of RFP reporter: -0.306%
[6]
  relative induction of RFP reporter: -0.187%
[7]
  relative induction of RFP reporter: 0.402%
[8]
  relative induction of RFP reporter: 0.0287%
[9]
  relative induction of RFP reporter: -0.209%
[10]
  relative induction of RFP reporter: -0.0829%
[11]
  relative induction of RFP reporter: -0.471%
[12]
  relative induction of RFP reporter: 0.239%
[13]
  relative induction of RFP reporter: -0.0135%
[14]
  relative induction of RFP reporter: 0.784%
[15]
  relative induction of RFP reporter: 0.357%
[16]
  relative induction of RFP reporter: 0.0102%
[17]
  relative induction of RFP reporter: -1.2%
[18]
  relative induction of RFP reporter: -1.6%
[19]
  relative induction of RFP reporter: 0.338%
